HIV TAR-Tat: HIV-1 TAR-Tat binding disruption; z-score (test concentration not listed); actives 0.6% (n = 100,000); HIV-1 TAR RNA, Tat peptide displacement FRET; stronger effect = higher value; active means z-score of 3 or more in at least 2 runs
CDC25B-CDK2 inh: human CDC25B-CDK2/CyclinA binding inhibition; P30305+P24941; HTRF CDC25B-CDK2/CyclinA binding, anti-His/anti-Flag; stronger effect = higher value; z-score (no concentration beside the values); actives 0.72% (n = 94,000); AID 1259370; in the data active means z-score above about 3.2
Active calls of the source: *. Sampled rows, rich in hits. Any-hit rate of the full collection: about 0.86%.

Cc1ccc(NC(=O)Nc2nnc(CC(=O)Nc3ccccc3)s2)cc1 was read as CDC25B-CDK2 inh 0.1.
For CC(C)CCNC(=O)c1ccc2c(=O)[nH]c3c(C(=O)NC4CCCC4)sc(=S)n3c2c1 the results were HIV TAR-Tat 7.99*.
Screening Cn1c(=O)oc2cc(S(=O)(=O)Nc3ccc(S(N)(=O)=O)cc3)ccc21 returned HIV TAR-Tat -1.04 and CDC25B-CDK2 inh 0.44.
Screening COc1ccc(NC(=O)CSc2nc3ncccc3o2)c(OC)c1 returned HIV TAR-Tat 0.42.
CCOC(=O)c1ccc(N2CCCCC2)c(N)c1 was read as CDC25B-CDK2 inh -0.16.
CCOC(=O)c1nn(-c2ccc(Cl)cc2)c(=O)c2c(N)scc12 was read as HIV TAR-Tat -2.95 and CDC25B-CDK2 inh 18.4*.
CC1CCN(c2ccc(NS(=O)(=O)c3ccc4c(c3)CCCC(=O)N4)cc2)CC1 was read as HIV TAR-Tat -0.08.
CSc1ccc(C2CC(=O)N3CN(c4ccccc4)CSC3=C2C#N)cc1 (stereo not drawn) was read as HIV TAR-Tat -1.24 and CDC25B-CDK2 inh 4.07*.
Cn1c(=O)c2c(-c3ccccc3)n3c(c2n(C)c1=O)C(c1cccs1)Nc1ccccc1-3 (stereo not drawn) was read as HIV TAR-Tat 1.9 and CDC25B-CDK2 inh -1.53.
Cc1ccc(-c2noc(-c3nnn(-c4cccc(C)c4)c3C)n2)cc1 was read as HIV TAR-Tat 0.16.
Screening Cc1ccc(C(=O)CSc2n[nH]c(-c3ccco3)n2)cc1C returned HIV TAR-Tat 14.7* and CDC25B-CDK2 inh -4.07.
`CCN1CCN(CCCNC(=O)C2CCN(c3ncnc4onc(C)c34)CC2)CC1` gave HIV TAR-Tat 0.29.
CCCc1nn2c(=O)cc(CSc3nc(-c4ccco4)nc4cc(=O)[nH]n34)nc2s1 was read as HIV TAR-Tat 0.67.
`O=C(O)C1=CC(=C(c2ccc(O)c(C(=O)O)c2)c2ccc(O)c(C(=O)O)c2)C=CC1=O` gave CDC25B-CDK2 inh 11.3*.
Cc1cccc(S(=O)(=O)N2CCN(c3cc(N4CCOCC4)nc(C)n3)CC2)c1 was read as HIV TAR-Tat 0.9 and CDC25B-CDK2 inh -0.18.
`O=C1CC(c2cccs2)Cc2nc(NCCSc3ccc(Cl)cc3)ncc21` (stereo not drawn) gave HIV TAR-Tat 0.17 and CDC25B-CDK2 inh 21.3*.
Screening Cc1ccc2c(c1)Cc1c([nH]c(-c3ccccn3)nc1=S)O2 returned HIV TAR-Tat -0.13 and CDC25B-CDK2 inh 0.05.
`Cn1cnc(S(=O)(=O)Nc2cccnc2)c1` gave HIV TAR-Tat 1.51.
Screening O=C(c1cnn2cc(Br)cnc12)N1CCCC1c1ccccc1F (stereo not drawn) returned HIV TAR-Tat 1.55 and CDC25B-CDK2 inh 0.63.
CCOC(=O)c1ccc(N2CSC3=C(C#N)C(c4cccs4)CC(=O)N3C2)cc1 (stereo not drawn) was read as HIV TAR-Tat -3.07 and CDC25B-CDK2 inh 7.09*.
For COC(=O)c1c(SCC(=O)Nc2ccc(F)c(F)c2)[nH]c2ccc(Cl)cc2c1=O the results were HIV TAR-Tat -0.18.
`CCOC(=O)c1sc(=S)n(-c2ccc(Cl)cc2)c1N` gave HIV TAR-Tat 1.46.
Cc1cc(=O)oc2cc(O)cc(O)c12 was read as HIV TAR-Tat 1.17.
For O=C(NCc1ccccc1)Nc1ccc2snnc2c1 the results were HIV TAR-Tat 1.09 and CDC25B-CDK2 inh 11.3*.
For COc1ccccc1C1CC(=O)N2C(=C1C#N)SCC2(O)c1ccccc1 (stereo not drawn) the results were CDC25B-CDK2 inh -6.98.
Screening CCOc1ccc(C(=O)Nc2ccc3c(c2)C(=O)c2ccccc2C3=O)cc1 returned CDC25B-CDK2 inh 0.8.
Screening Nc1cccc(N2CCn3c(nc4ccccc43)C2)c1 returned HIV TAR-Tat -3.42 and CDC25B-CDK2 inh 7.43*.
O=S(=O)(c1ccc(-c2cnc(C3CC3)o2)cc1)N1CCc2ccccc2C1 was read as HIV TAR-Tat 1.9.
`CCc1ccc(N2CSC3=C(C#N)C(c4cccs4)CC(=O)N3C2)cc1` (stereo not drawn) gave HIV TAR-Tat -1.84 and CDC25B-CDK2 inh 6.22*.
Screening Cc1nc2ccc(S(=O)(=O)NCC(=O)NCCC3=CCCCC3)cc2s1 returned HIV TAR-Tat -0.24 and CDC25B-CDK2 inh -1.77.
For CN(C(=O)c1noc2c1CC(C(C)(C)C)CC2)c1ccccc1 (stereo not drawn) the results were HIV TAR-Tat -1.6 and CDC25B-CDK2 inh -1.
`Cc1cccc(C(=O)N2c3ncnn3C3(CCCCC3)[C@@H]3CCCC[C@@H]32)c1` gave HIV TAR-Tat 9.19* and CDC25B-CDK2 inh 0.37.
O=C(Cn1c(=O)oc2cc(Cl)ccc21)N1CCOCC1 was read as HIV TAR-Tat -0.65.
`O=C(CSc1nc2c(c(=O)[nH]1)CCCC2)Nc1ccccc1F` gave HIV TAR-Tat 14.6* and CDC25B-CDK2 inh -1.64.
`CC(=O)N1c2ccc(S(=O)(=O)NC(C(=O)Nc3ccc(Cl)cn3)C(C)C)cc2CC1C` (stereo not drawn) gave HIV TAR-Tat -0.12.
